GCN5L2 inh = inhibitors of human GCN5L2 histone acetyltransferase. GCN5L2 HAT assay, ThioGlo1 CoA-SH fluorescence. Potency, µM (highest dose often 58.9 µM), for inactives: at the top dose activity change, negative = inhibition, actives largely listed as inhibitors. 0.21% of 390,000 active; note: potency is the fitted concentration of half-maximal effect; % is set by controls: 0 for no effect and ±100 for the full control effect
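Titration-based screen in which CoA formation is detected via maleimide probe ThioGlo1 (50uM) turning fluorescent on thiol reaction; substrates H3(1-25) 75uM and acetyl-CoA 70uM, GCN5L2 20nM, 20 min incubation at room temperature.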
JMJD2A Tudor inh = blocks the human JMJD2A Tudor domain; AID 504339; AlphaScreen JMJD2A-Tudor / H3K4me3 peptide binding; Potency, µM (series often up to 114 µM), without a hit: at the top dose activity change, negative = inhibition, hits mostly inhibitors; 4.4% of 390,000 active; O75164; note: potency is the fitted concentration of half-maximal effect; % is set by controls: 0 for no effect and ±100 for the full control effect; nearly all actives have a fitted effect of over 50% in size
PI5P4K alpha inh = PI5P4K alpha (human) kinase inhibition; P48426; PI5P4Kalpha enzyme, ADP-Glo luminescence, 60 min; stronger effect = lower value; max response, %; 1.2% of 330,000 active; AID 652105; active = max response of -50% or lower; inconclusive = between -30% and -50%; inactive = -30% or higher; note: value at the top dose of about 77 µM; % is set by controls: 0 for no effect and ±100 for the full control effect
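Human PI5P4Kalpha with substrate in 0.038 M HEPES pH 7.4, 0.28 mM EGTA, 0.1% CHAPS, 5% DMSO; reaction started with 5 microM ATP (final), 60 min at room temperature. ADP formed read by ADP-Glo luminescence.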
HP1b chromo inh = inhibitors of HP1-beta chromodomain binding to methylated histone tails | AlphaScreen HP1-beta / biotin-H3K9me3 peptide binding | P83916 | 0.56% of 390,000 active | Potency, µM (titrated, usually from 114 µM), for inactives: at the highest dose activity change, negative = inhibition, hits mostly inhibitors; note: potency is the fitted concentration of half-maximal effect; nearly all actives have a fitted effect of over 70% in size
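Compound inhibition of the preformed complex between 50 nM HP1-beta and 50 nM biotinylated H3K9me3 peptide was read by AlphaScreen. Buffer was PBS pH 7.4 with 0.01% Tween-20. Incubations ran 30 min at room temperature, with 10 ug/mL donor/acceptor beads.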
BAZ2B inh = blocks human BAZ2B | AlphaScreen BAZ2B-H3K14Ac peptide displacement | Potency, µM (doses to about 114 µM), without a hit: top-dose activity change, negative = inhibition, usual class: inhibitors | 4.4% of 360,000 active | Q9UIF8; note: potency is the fitted concentration of half-maximal effect; % is set by controls: 0 for no effect and ±100 for the full control effect; nearly all actives have a fitted effect of over 60% in size
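AlphaScreen displacement of biotin-H3(5-23)K14Ac peptide (50 nM final) from BAZ2B (50 nM final) in PBS pH 7.4, 0.01% Tween-20; complex preformed 30 min RT, then compounds (top 110 uM) 30 min RT, beads 20 min dark.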
PLK1 PBD inh = PLK1 (human) polo-box domain binding inhibition | 2.8% of 360,000 active | Plk1 PBD binding of FITC phosphopeptide, fluorescence polarization | P53350 | Potency, µM, inactives show max response, negative = inhibition, most hits filed as inhibitors; note: potency is the fitted concentration of half-maximal effect; series mostly up to about 57 µM; % is set by controls: 0 for no effect and ±100 for the full control effect; nearly all actives have a fitted effect of over 65% in size
Target sequence (P53350 whole entry, looked up, the tested form may be a part): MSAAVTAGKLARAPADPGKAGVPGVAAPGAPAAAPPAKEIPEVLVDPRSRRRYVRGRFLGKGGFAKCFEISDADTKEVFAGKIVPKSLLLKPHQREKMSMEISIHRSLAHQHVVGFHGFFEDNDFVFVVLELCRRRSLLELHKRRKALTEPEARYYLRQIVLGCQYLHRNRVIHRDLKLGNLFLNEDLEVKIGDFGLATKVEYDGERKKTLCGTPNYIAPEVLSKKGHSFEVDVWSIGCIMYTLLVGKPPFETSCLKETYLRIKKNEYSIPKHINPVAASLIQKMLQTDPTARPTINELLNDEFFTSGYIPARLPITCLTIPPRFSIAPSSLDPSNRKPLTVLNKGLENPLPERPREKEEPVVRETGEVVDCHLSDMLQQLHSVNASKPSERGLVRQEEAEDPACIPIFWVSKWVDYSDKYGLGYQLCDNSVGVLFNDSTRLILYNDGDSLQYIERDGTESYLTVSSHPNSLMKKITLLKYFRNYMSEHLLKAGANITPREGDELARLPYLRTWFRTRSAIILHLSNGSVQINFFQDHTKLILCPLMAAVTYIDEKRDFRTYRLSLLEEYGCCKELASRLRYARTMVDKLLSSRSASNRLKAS
JMJD2E inh = confirmation of inhibitors of human JMJD2E demethylase | Recombinant JMJD2E, FDH-coupled NADH fluorescence (FDH is formaldehyde dehydrogenase) | 93% of 140 active | shares compounds with JMJD2A Tudor inh | Potency, µM (highest dose often 56.8 µM), for inactives: top-dose activity change, negative = inhibition, most hits filed as inhibitors
FDH inh = blocks Pseudomonas putida formaldehyde dehydrogenase, flagging JMJD2E artifacts. shares compounds with JMJD2A Tudor inh. FDH enzyme assay, NADH fluorescence kinetic. Potency, µM (titrated, usually from 56.7 µM), without a hit: at the highest dose activity, negative = inhibition, usual class: inhibitors. 10% of 140 active
G9a inh = confirmation of human histone methyltransferase G9a inhibitors | shares compounds with JMJD2A Tudor inh | G9a H3K9 monomethylation, AlphaScreen, 2 h | Potency, µM, most hits filed as inhibitors | 89% of 370 active; note: potency is the fitted concentration of half-maximal effect; nearly all actives have a fitted effect of over 65% in size
RGS4 inh = inhibits human RGS4, hit validation | shares compounds with JMJD2A Tudor inh | RGS4 GAP activity, Transcreener GDP fluorescence polarization | Potency, µM, actives largely listed as inhibitors | 80% of 25 active | AID 602388
Active calls of the source: *; ? = inconclusive; / = not tested or not shown; [ ] = another dose, or the depositor's remark. Shown are actives, neighbours in structure and some others; about 7% of the full set was active somewhere. Unless noted, calls come from the whole dose curve; as a rule, active = well fitted curve in the direction sought with a large enough effect; inconclusive = small, poorly fitted or top-dose-only effect, or another doubt; inactive = no such curve, though single readings can be large; an effect the other way counts as inactive or inconclusive.

SMILES | GCN5L2 inh | JMJD2A Tudor inh | PI5P4K alpha inh | HP1b chromo inh | BAZ2B inh | PLK1 PBD inh | G9a inh | others
Cc1ccnc(NC(c2cccnc2)c2ccc3cccnc3c2O)c1 (centres undefined) | 17% | 22µM* | -2 | ? | 7.1µM* | ? | / | JMJD2E inh=32µM*;FDH inh=?
COC(=O)c1ccc(N(CC(=O)NC2CCCC2)C(=O)c2ccc(C)s2)cc1 | -1% | -14% | 3 | 40% | -18% | 3% | /
S=c1[nH]ccn1-c1c(Cl)cccc1Cl | -2% | 2% | 2 | 25%[57 µM] | -12% | -10% | /
COc1ccc(OC)c(-c2csc(NC(=O)COC(=O)C3CCC3)n2)c1 | -12% | -34% | 6 | 12% | -37% | -5% | 10*
COc1cccc(OC)c1C(=O)N1CCN(Cc2ccccc2C(F)(F)F)CC1 | -19% | 7.9µM* | 4 | ? | 20µM* | -14% | 4.5*
COc1cccc(C(=O)NNC(=O)C(=O)N2CCCCC2)c1 | 1% | -15% | -2 | 16% | -21% | -2% | /
CCOCCc1nnc(NC(=O)C(=O)c2cc(C)n(-c3cccc(Cl)c3)c2C)s1 | -7% | -6% | / | 35% | 4% | / | /
CN(C)c1ccc(NC(=O)c2ccc([N+](=O)[O-])cc2Cl)cc1 | -2% | -13% | -1 | -2% | -19% | -3% | 6.3*
CCOC(=O)N1CCc2c(sc(NCc3ccc(N(C)C)cc3)c2C(=O)Nc2ccc(OC)cc2)C1 | -6% | 14µM* | / | ? | 22µM* | / | 3.6*
CCN(CC)c1ccc(Nc2nc(-c3cccnc3)cs2)cc1 | 5% | 13µM* | -7 | 40µM* | 20µM* | -13% | 5*
COc1ccc(NC(=O)C2(C)Cc3c(-c4cccc(C(F)(F)F)c4)ccnc3O2)cc1OC (centres undefined) | / | / | -5 | / | / | -2% | /
O=C(Sc1nnnn1C1CCCCC1)c1cccs1 | -6% | / | / | / | ? | / | 0.71*
CC(C)c1ccc(N2C(=O)CC(Sc3ncn[nH]3)C2=O)cc1 (centres undefined) | 0% | 7.1µM* | -24 | -73% | 5% | 27µM* | / | JMJD2E inh=5.6µM*;FDH inh=0.25µM*
CCOC(=O)c1cnn(-c2ccccc2)c1NC(=O)CN1CCCCC1 | 1% | -9% | -1 | 23% | 2% | -7% | /
CC(C)c1ccc(Nc2c(-c3ccco3)nc3ccccn23)cc1 | -20% | ? | / | -9% | ? | / | / | RGS4 inh=?
Cc1ccc(SCC(=O)Nc2ccc(N3CCN(C)CC3)c(F)c2)c(C)c1 | 11% | -24% | 0 | 11% | -25% | 5% | /
CN(C)c1ncc(C(=O)NCc2ccccc2Cl)cn1 | 1% | 10% | / | 24% | 0% | / | /
COc1cccc(CNc2ccc(N3CCCCC3)cc2)c1OC | -2% | 35µM* | 1 | 40µM* | 14µM* | -14% | 0.89*
CCCS(=O)(=O)N1CC(=O)N(c2ccc(C)c(Cl)c2)C(C)(C(=O)NC2CCCCCC2)C1 (centres undefined) | -11% | -6% | / | 24% | 3% | / | /

Assay outcomes from PubChem BioAssay.
